Source: PubChem
PGC1a acetyl inh = PGC1a acetylation modulation, inhibitor mode; inhibition, % at 15.6 µM; U2OS PGC1a acetylation, AlphaScreen anti-acetyl-lysine; with virally co-expressed GCN5 acetyltransferase; hit rate 0.17% among 350,000; AID 651687;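 active = every replicate shows inhibition of at least 40%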;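 also: 0% = neutral control wells and 100% = positive control wells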
PAX8 reporter = PAX8 transcriptional activity inhibition; hit rate 1.2% among 360,000; AID 652154; inhibition, % at 12.6 µM; RMG-I TPO-luciferase reporter, SteadyGlo, 24 h;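 active = mean replicate inhibition at least 60% with every replicate also reaching 60%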;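 also: luciferase light reporting Pax8 driven TPO promoter activity; plate controls were median of neutral control wells for no effect and mitoxantrone controls for full effect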
EWS-Fli block = EWS/Fli transcriptional activity inhibition. A673 NR0B1-luciferase reporter, viability-normalised. inhibition, % at 12.6 µM. hit rate 0.67% among 350,000;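 active = mean inhibition of at least 50% after viability correction, with every replicate also passing that limit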;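 also: firefly luciferase signal divided by Alamar Blue viability fluorescence both relative to DMSO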
LGR2 antag = blocks bursicon-induced cAMP signaling via Drosophila LGR2. AID 720647. inhibition, % at 9.99 µM. HEK293 LGR2, CRE-luciferase, bursicon-stimulated, 4 h. hit rate 0.35% among 380,000;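 active = drop in luminescence signal, shown as inhibition above about 50% in the replicate tests, limit read from the data, passing the limit was not always enough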;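 also: agonist challenge used bursicon conditioned medium at about half maximal strength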
LMP1 NFkB inh = reduces LMP1-driven NF-kappaB luciferase signal | inhibition, % at 12.5 µM | hit rate 0.69% among 350,000 | AID 504558 | LMP1-induced NF-kappaB luciferase reporter cells, luminescence; in the data active = inhibition above about 41%;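 also: 0% = neutral control wells and 100% = reference inhibitor control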
TRPM1 prom inh = reduces MITF-dependent TRPM1 promoter luciferase signal | inhibition, % at 12.5 µM | hit rate 0.83% among 330,000 | SK-MEL-5 TRPM1 promoter luciferase, 24 h;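 active = mean inhibition across replicates of 60% or more, whatever share of single replicates reaches that level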
* marks the source's active call; other numbers are inactive results; ? = inconclusive; / = no result given. Most compounds without a hit are left out; they make up all but 2.2% or so of the library.

SMILES | PGC1a acetyl inh | PAX8 reporter | EWS-Fli block | LGR2 antag | LMP1 NFkB inh | TRPM1 prom inh
Cc1ccc2sc(N(CCCN(C)C)C(=O)c3ccc(S(=O)(=O)N(C)C4CCCCC4)cc3)nc2c1C | -22 | 29 | 52 | 5 | -4 | 77*
N=c1n(CCO)c2ccccc2n1Cc1ccc(Cl)cc1 | -2 | / | / | / | 7 | -3
C[C@@H]1CN([C@H](C)CO)C(=O)c2cc(NC(=O)CCCN(C)C)ccc2O[C@@H](C)CCCCO[C@H]1CN(C)Cc1ccncc1 | 12 | -19 | 0 | -10 | / | /
CC(=O)OCC1OC(Nc2cccc(C)c2)C(OC(C)=O)C(OC(C)=O)C1OC(C)=O (configuration not stated) | / | -6 | / | 3 | 53* | 13
COc1ccc(CN(C)C[C@H]2Oc3c(NC(=O)C4CC4)cccc3C(=O)N([C@@H](C)CO)C[C@@H]2C)cc1 | 0 | / | 7 | 19 | / | /
C/C=C/c1ccc2c(c1)O[C@@H](CN(C)C)[C@H](C)CN([C@@H](C)CO)S2(=O)=O | -5 | / | 5 | 12 | / | /
CCc1ccc(OCCOCCN2CCN(C)CC2)cc1 | -2 | 9 | 8 | 3 | -10 | 4
C[C@H](CO)N1C[C@H](C)[C@H](CN(C)Cc2ccc(C(F)(F)F)cc2)Oc2ccc(NC(=O)CCCCCC(=O)Nc3ccccc3N)cc2C1=O | -13 | ? | 1 | 15 | / | /
COc1ccc(Cl)c2sc(N(CCN(C)C)C(=O)CCS(=O)(=O)c3ccc(C)cc3)nc12 | / | 5 | 9 | 0 | -8 | 5
CCN1/C(=C/C=C/C=C/C=C/c2sc3ccccc3[n+]2CC)Sc2ccccc21 | 5 | 10 | 23 | -2 | 36 | 95*
CCN(CC)C1CCCCC1NS(=O)(=O)c1ccc(Cl)cc1 (configuration not stated) | -6 | 9 | 0 | 5 | 52* | -12
O=C(Nc1ccccc1F)N1C[C@@H]2[C@H](c3ccccc31)[C@H](CO)N2C(=O)C1CCCC1 | -6 | -81 | -23 | -30 | / | /
C[C@@H]1CCCCO[C@H](CN(C)C(=O)Nc2ccc(C(F)(F)F)cc2)[C@H](C)CN([C@@H](C)CO)C(=O)c2cc(NS(=O)(=O)c3ccc(F)cc3)ccc2O1 | 0 | 68* | 15 | 14 | / | /
Cc1ccc(N(CC2CO2)S(=O)(=O)c2ccccc2[N+](=O)[O-])cc1 (configuration not stated) | -7 | 7 | 12 | -3 | 1 | 5
CCn1c(/C=C/Nc2ccccc2)[n+](CC)c2cc(Cl)c(Cl)cc21 | -8 | 32 | 69* | 16 | -15 | ?
CS(=O)(=O)Nc1ccc2c(c1)[C@H]1C[C@H](CC(=O)N3CCCCC3)O[C@H](CO)[C@H]1O2 | -7 | -13 | -1 | -13 | / | /
CC1CCN(c2c(NCc3ccc(C(=O)N4CCc5ccccc54)cc3)c(=O)c2=O)CC1 | 0 | 23 | 53* | / | 15 | 49
C=CCOc1ccccc1CN(C(=O)CCl)c1ccc2c(c1)OCO2 | 5 | 121* | 59* | -15 | 1 | 49
N/C(=N\OC(=O)c1ccc(Br)o1)c1ccccn1 | -2 | -12 | 11 | 74* | 31 | -2
CN1CCN(C(=O)[C@H]2[C@H](CO)[C@H]3Cn4c(ccc(-c5cncnc5)c4=O)[C@H]3N2CC2CC2)CC1 | / | / | -7 | -3 | / | /
C[C@H]1CCCCO[C@@H](CN(C)S(=O)(=O)c2ccc(F)cc2)[C@@H](C)CN([C@@H](C)CO)C(=O)c2cc(NC(=O)NC3CCCCC3)ccc2O1 | 1 | 66* | 8 | 4 | / | /
